Screens (PubChem)
Sampled rows, rich in hits. Any-hit rate of the full collection: about 3.5%.
TEAD-YAP inh: TEAD-YAP interaction inhibition, primary screen, TEAD-YAP interaction inhibitor project, luminescence, HEK-TIYL cells. 1.4% of 640,000 active. AID 1259422, 2018. TEAD-Gal4/YAP UAS-luciferase luminescence. inhibition, % at 9.12 µM; in the data active = inhibition above about 32%
FBW7 act: FBW7 E3 ligase activators, primary screen, biochemical, AlphaScreen, human | normalized activity (activation), % at 26.1 µM | AlphaScreen FBW7–phospho-cyclin E peptide binding, activator screen | F-box/WD repeat-containing protein 7 (Homo sapiens), Q969H0 | 0.13% of 650,000 active; in the data active = normalized activity above about 1.9%;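 note: purified mutant Fbw7 with reduced substrate affinity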
GPR151 activ: activators of human GPR151, primary screen, cell-based, PathHunter beta-arrestin, luminescence; G-protein coupled receptor 151 (Homo sapiens), Q8TDV0; PathHunter beta-arrestin GPR151 cells; activation, % at 11.2 µM; 1% of 650,000 active; in the data active = activation above about 4.9%
Target sequence (Q8TDV0 whole entry, looked up): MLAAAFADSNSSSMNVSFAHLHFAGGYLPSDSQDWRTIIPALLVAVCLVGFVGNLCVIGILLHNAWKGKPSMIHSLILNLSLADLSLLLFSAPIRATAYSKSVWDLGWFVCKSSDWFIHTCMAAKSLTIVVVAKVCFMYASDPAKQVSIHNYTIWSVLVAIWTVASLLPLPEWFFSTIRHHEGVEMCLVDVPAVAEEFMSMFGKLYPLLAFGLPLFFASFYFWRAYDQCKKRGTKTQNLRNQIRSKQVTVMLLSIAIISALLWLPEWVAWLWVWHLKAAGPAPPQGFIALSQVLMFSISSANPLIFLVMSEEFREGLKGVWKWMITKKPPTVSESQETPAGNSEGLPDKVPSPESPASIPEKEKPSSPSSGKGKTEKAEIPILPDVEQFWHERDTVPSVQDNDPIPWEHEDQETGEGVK
MITF inh: MITF inhibitors, primary screen, biochemical, AlphaScreen, human | AlphaScreen MITF homodimerization, bead proximity signal | Microphthalmia-associated transcription factor (Homo sapiens), O75030 | 0.91% of 650,000 active | inhibition, % at 2.6 µM; in the data active = inhibition above about 50%
Of the large screens only hits and unclear results are named; the others gave an inactive call; ! = not active in a repeat.

CCN(Cc1ccccc1)S(=O)(=O)c1cc(C(=O)Nc2ccc(C)c(F)c2)ccc1F	TEAD-YAP inh 57.1
Nc1nccc(-c2ccc3nc(C4COc5ccc(F)cc5C4)[nH]c3c2)n1 (stereo not drawn)	TEAD-YAP inh 43
Cc1ccc(SCC(=O)NC2CC2)cc1	none
O=C(Nc1ccc(Cl)cc1)Nc1ccc(S(=O)(=O)Nc2ccccc2)cc1	none
O=C(Nc1ccc2c(c1)OCO2)Nc1ccc(Br)cc1F	none
Cc1cccc(NC(c2ccccc2F)c2ccc3cccnc3c2O)n1 (stereo not drawn)	none
Nn1c(SCC(=O)c2ccc(O)cc2O)nnc1-c1cc(Cl)ccc1Cl	TEAD-YAP inh 42.1
O=C1/C(=C\c2cccs2)CC2CC1C/C(=C/c1cccs1)C2=O	none
O=C1OC2(CCCCC2)OC(=O)C1=Cc1ccc([N+](=O)[O-])o1	MITF inh 66
COc1cc(/C=C(\C#N)C(N)=S)ccc1O	none
O=C(COc1cccc([N+](=O)[O-])c1)N/N=C/c1ccncc1	none
CCc1cccc(CC)c1NC(=O)C1CCN(c2nc(C)cc(C)n2)CC1	none
NC(=O)c1ccccc1Nc1nccc(-c2ccccc2)n1	TEAD-YAP inh 40
Cc1ccccc1-n1ncc(C(C)NC(=O)c2c(C)nc3sccn23)c1C (stereo not drawn)	TEAD-YAP inh 59.0
COc1c2occc2cc2ccc(=O)oc12	FBW7 act 2.0!
COC(=O)c1ccc(NC(=O)c2c([N+](=O)[O-])cnn2C)cc1	none
OC1CCN(c2ccnc3c(-c4ccc(F)c(Cl)c4)cnn23)CC1	none
CCc1ccc(C2=NC(C)(CC)NC(c3cc(Cl)ccc3O)C2)cc1 (stereo not drawn)	none
CCCCOc1ccccc1C1CC(=O)NC2=C1C(=O)CCC2 (stereo not drawn)	TEAD-YAP inh 57.0
O=C(O)CCN(Cc1ccc(Cl)cc1)S(=O)(=O)c1ccc([N+](=O)[O-])cc1	none
CCc1n[n+](CC(=O)c2ccc3c(c2)OCCO3)c(N)s1	TEAD-YAP inh 63
Cc1ccc(C2=N/C(=C\c3ccccc3OC(=O)c3ccc(Cl)cc3)C(=O)O2)cc1	TEAD-YAP inh 45
CCCn1c(N2CCCCC2)nc2c1c(=O)n(C)c(=O)n2C	none
C=CCc1ccccc1OCC(O)Cn1c(CO)nc2ccccc21 (stereo not drawn)	none
OC[C@@H]1CCCN1c1ccnc2c(-c3cnn(Cc4ccccc4)c3)cnn12	none
COc1cc(Nc2nc(Nc3ccc4ncccc4c3)nc3c2ncn3-c2ccsc2)cc(OC)c1OC	TEAD-YAP inh 32
O=C1CN(C(=O)c2cc([N+](=O)[O-])ccc2Cl)c2ccccc2N1	TEAD-YAP inh 59
C=CCNc1cc(-c2ccccc2)nc(-c2ccccn2)n1	TEAD-YAP inh 87.6
c1ccc(OCCNc2ncnc3nc(N4CCN(c5ccccn5)CC4)[nH]c23)cc1	none
COc1ccc(-c2[nH]ncc2CNC(C)CCn2cccn2)cc1F (stereo not drawn)	none
CC(C)c1cc(C(=O)Nc2cccc(O)c2)no1	TEAD-YAP inh 81
O=C(CSc1nc2ccccc2[nH]1)Nc1ccc(Br)cn1	TEAD-YAP inh 76
O=C1CCCN1CCCNc1nc(-c2ccccc2)nc2c1ncn2-c1ccccc1	TEAD-YAP inh 33
CC(=O)c1cccc(S(=O)(=O)N2CCC(C(=O)NC(C)(C)C)CC2)c1	none
OCc1nc2ccc(-c3ccc4nc(CO)[nH]c4c3)cc2[nH]1	TEAD-YAP inh 58
Cc1[nH]ccc2c1[nH]c1cc(=O)ccc12	TEAD-YAP inh 37.0!
CC(=O)N(/C=C/c1cc[n+](CCCS(=O)(=O)O)c2ccccc12)c1ccccc1	none
Oc1ccc(/C=N/Nc2ncc(-c3ccccc3)cn2)c(O)c1	TEAD-YAP inh 62
O=C(Nc1ccc(Cc2ccncc2)cc1)c1ccc(Br)cc1	TEAD-YAP inh 39
O=c1cc(O)nc(/N=C/c2ccc3c(c2)OCO3)[nH]1	none
CN(C)S(=O)(=O)N1CCC(c2nc3ccccc3[nH]2)CC1	none
Nc1ccc(C(=O)OCC(=O)c2ccc(NC(=O)c3ccccc3)cc2)cc1	none
